HCMV antiviral: human cytomegalovirus inhibition. activity change, negative = inhibition, % at 57.5 µM. actives 4.5% (n = 410,000). HFF cells, HCMV-luciferase reporter, 72 h; stronger effect = lower value; in the data active means activity change below about -60%; inconclusive means no clear call, values can overlap the other calls; inactive means above about -39%
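Human foreskin fibroblasts infected with luciferase-reporter HCMV at MOI 1 PFU/cell, compounds at two doses. Luciferase measured 72 h post infection; normalized to buffer-only basal and Salinomycin (10uM) controls.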
Pf growth 48h: P. falciparum growth inhibition at 48 hours (one generation) | P. falciparum luciferase growth in erythrocytes, 48 h | Potency, µM (top dose mostly 28.7 µM), most hits filed as inhibitors | actives 5.9% (n = 310,000)
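Here the parasites carry a stable luciferase gene and grow inside erythrocytes in Albumax-based RPMI medium with compound for one erythrocytic cycle. Activity is scored as loss of luminescent signal.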
Shiga inhibitor: blocks Shiga toxin action in Vero cells. Vero cells, Shiga toxin protein synthesis inhibition reporter. inhibition, % at 38.7 µM. actives 9.2% (n = 290,000); in the data active means inhibition mostly above about 28%, no sharp cut-off; inactive means mostly below about 43%
Cycloheximide cs: affects cycloheximide protein synthesis inhibition readout, counter-screen | actives 12% (n = 300,000) | cell reporter, cycloheximide protein synthesis inhibition counterscreen | max response, % | AID 2314; in the data active means max response mostly above about 13%, no sharp cut-off; inactive means mostly below about 14%; further: read at 38.3 µM for the half of the compounds with a filed dose
Pf growth 96h: P. falciparum growth inhibition at 96 hour, primary screen for plastid delayed-death inhibitors. P. falciparum luciferase reporter growth, 96 h. Potency, µM (series often up to 28.7 µM), actives largely listed as inhibitors. actives 6.9% (n = 320,000). AID 504834
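Parasite growth measured via integrated firefly luciferase reporter in P. falciparum. Infected erythrocytes at 2% hematocrit, 0.05% parasitemia final were treated 96 hours at 37 C under 5% CO2, and luminescence was read.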
Numbers stand for hits; 0 = inactive; ? = inconclusive; - = no result shown; + = active, no number; [ ] = dose if it differs, or a comment. Shown are actives, neighbours in structure and some others; about 20% of the full set was active somewhere. Unless noted, the call rests on the fitted dose curve; in most records, active means well fitted inhibition curve with a large enough effect; inconclusive means small, poorly fitted or top-dose-only effect, or another doubt; inactive means no such curve, though single readings can be large or run the other way.

SMILES	HCMV antiviral	Pf growth 48h	Shiga inhibitor	Cycloheximide cs	Pf growth 96h
Cc1nc(NC(=O)c2ccccc2)sc1-c1csc(Nc2cccc(F)c2)n1	-	?	0	13	4.7µM
Cc1cccc(-c2nnc3sc(-c4ccccc4C)nn23)c1	0	?	45.8	0	-
Cc1cc2c(s1)c1cnn(Cc3ccc(Cl)cc3)c(=O)c1n2C	-	-	0	0	-
CCOc1cccc(-c2nnc3sc(-c4cc(OC)c(OC)cc4OC)nn23)c1	-	0	0	0	0
CCOC(=O)c1sc(NC(=O)CSc2nccn2C)nc1C	0	0	112	35	0
COc1ccc(Cl)cc1NC(=O)Cn1c(=O)n(Cc2ccco2)c(=O)c2ccc(C(=O)NC3CCCC3)cc21	0	-	-	-	-
O=C(Nc1ccc2c(c1)OCO2)Nc1ccc2c(c1)OCO2	0	0	75.3	29.4	0
CCN(CC)c1ccc(NC(=O)Cn2c(C(C)NC(=O)c3ccc(C)cc3)nc3ccccc32)cc1 (stereo not drawn)	?	?	0	0	0
Fc1ccc(OCCOCCN2CCNCC2)cc1	0	0	0	0	0
CCCc1cc(=O)oc2cc(Oc3ncccn3)ccc12	0	0	0	0	-
O=C(Nc1ccc(Br)cc1)c1cc(-c2cccs2)nc2ccccc12	0	-	-	-	-
CNc1ccc(Br)cc(C(=O)/C=C/c2ccc3c(c2)OCO3)c1=O	0	0	0	24.9	?
CC(C)NC(=O)c1ccc(NC(=O)N2CCCCc3ccccc32)cc1	0	-	-	-	-
OC(CCc1cccc(Cl)c1)c1cccs1 (stereo not drawn)	0	-	44.4	34.6	0
CCOc1ccccc1Nc1nc(-c2sc(NC(=O)c3cccc(Cl)c3)nc2C)cs1	0	6.6µM	0	0	4.7µM
COc1ccc(Cc2nc3ccc(C(=O)N4CCCC4)cc3o2)cc1OC	0	?	36.5	0	0
N=C1C(c2ccccc2)=C(O)CN1c1cccc(O)c1	0	0	0	0	0
COc1ccc(CN2C3CCCC2CC(NC(=O)Nc2ccccc2C)C3)cc1 (stereo not drawn)	0	?	0	0	?
O=C(Nc1cccc2ccccc12)c1csc(COCCO)n1	0	-	-	-	-
Cc1cc(NCCN)nc2ccccc12	0	-	0	0	?
O=C(CNC(=O)c1ccccc1F)NCCc1ccc(Cl)cc1	0	0	0	0	0
Cn1cc([C@@H]2C[C@H]3CN(C4CCCC4)C(=O)[C@]34CCCN24)c(-c2ccccc2)n1	0	5.2µM	0	0	0
Nc1nc2ccccc2n1Cc1ccc(Cl)c(Cl)c1	0	10µM	-	0	?
N#C/C(=C\c1cccnc1)c1ccc([N+](=O)[O-])cc1	0	0	0	0	2.6µM
Cc1ccc(CN2CCN(CC(=O)N3CCC(C(N)=O)CC3)C2=O)cc1	0	-	-	-	-
SMILES	HCMV antiviral	Pf growth 48h	Shiga inhibitor	Cycloheximide cs	Pf growth 96h
CS(=O)(=O)N1CCC(C(=O)NCCc2ccccc2)CC1	0	-	0	0	0
COc1ccc(CCNC(=O)CCCn2c(=O)c3cccn3c3cccnc32)c(OC)c1OC	0	?	0	0	13µM
OCCN1CCN(c2nc(-c3ccccc3)c3cc(Br)ccc3n2)CC1	-62	?	0	0	?
S=C(NCCc1ccccc1)N/N=C/c1cccs1	0	-	-	-	-
O=Cc1ccc(N2Cc3ccccc3C2)cc1	0	0	57	18	?
O=C(CN1CCN(C(=O)c2ccccc2)CC1)Nc1cc(S(=O)(=O)N2CCCC2)ccc1Cl	0	10.4µM	-	-	?
COc1ccc(-n2nnnc2C(c2cccc(OC)c2OC)N2CCC(n3c(=O)[nH]c4ccccc43)CC2)cc1 (stereo not drawn)	0	-	-	-	-
CC(C)(C)OC(=O)[C@H](CCCCN)NC(=O)c1nc[nH]c1C(=O)N[C@@H](CCCCN)C(=O)OC(C)(C)C	0	-	-	-	-
CC(C)CC(=O)NC(=S)Nc1cccc(NC(=O)c2ccccc2)c1	0	0	0	0	0
Cn1ccnc1CN1CCCCC1C(=O)Nc1ccc(Oc2cccnc2)cc1 (stereo not drawn)	0	?	0	0	13µM
O=C1Nc2ccccc2/C1=C/c1ccccc1F	0	0[0.00184 µM]	0	13.1	0
Cn1c(SCc2ccc(Cl)cc2Cl)nc(C(F)(F)F)cc1=O	0	0	0	0	0
Cc1cccnc1C(NC(=O)C1CCN(CCCOc2ccccc2)CC1)c1ccc(F)cc1 (stereo not drawn)	0	-	-	-	-
CC(=O)/C(=C/c1ccccc1)C(=O)Nc1ccccc1C	-96	0[1.15 µM]	0	0	0
O=C(Nc1ccc(F)cc1)NC1CCCCC1	0	0	79	37	-
Cn1c(=O)c2c(nc(N3CCOCC3)n2CCSc2ncccn2)n(C)c1=O	0	0	0	0	0
Cc1cc(C(=O)C[N+]2(C)CCOCC2)c(C)n1-c1ccc(Br)cc1	?	?	0	0	?
C=CCn1cnnc1SCC(=O)Nc1cccnc1Cl	-	0	-	-	0
O=C(Nc1ncccc1Cl)c1cc2ccccc2o1	0	0	73	30	0
Cc1cccc(N=C2NC(=O)/C(=C/c3cccs3)S2)c1	0	0	+	34	0
Cc1cccc(N2N=C(C(=O)Nc3nc(C)cs3)CCC2=O)c1	0	0	0	0	0
CCc1ccc2[nH]c(C(=O)Nc3ccc(F)cc3Br)cc2c1	0	0	0	0	0
COc1cc2ncnc(NCc3ccc(F)cc3)c2cc1OC	0	-	0	0	10µM
Cn1c(SCc2ccccc2Cl)nc2c([nH]c3ccccc32)c1=O	0	-	-	-	-
CC(C)c1ccc(NC(=O)Cn2c(=O)n(CCc3ccccc3)c(=O)c3ccccc32)cc1	0	-	-	-	-
SMILES	HCMV antiviral	Pf growth 48h	Shiga inhibitor	Cycloheximide cs	Pf growth 96h
COCCCn1c(=O)c2sccc2n2c(CCCC(=O)N3CCN(c4ccccn4)CC3)nnc12	0	?	0	0	0
CN(c1ccccc1)S(=O)(=O)c1cccc(C(=O)NCCc2ccc(O)c(O)c2)c1	0	13µM	0	0	?
CCNC(=O)COC(=O)c1cc(S(=O)(=O)N2CCCc3ccccc32)ccc1Cl	0	0	0	0	0
c1cnc2ccc3ncccc3c2c1	0	0	0	0	0
NNC(=O)/C=C/c1ccc(Cl)cc1Cl	0	0	0	0	0
COc1ccccc1NC(=O)COC(=O)CCc1ccc(S(=O)(=O)N2CCOCC2)cc1	0	?	-	-	0
O=S(=O)(NCCC1=CCCCC1)c1ccc(Br)cc1	-73	0	0	0	0
